BoNT A protease: inhibitors of Botulinum neurotoxin A light chain protease. multiplex microsphere protease substrate cleavage, flow cytometry. inhibition, % at 10 µM. 360,000 tested, 0.17% active; also: plate controls were buffer without enzyme for full effect and enzyme alone for no effect
Anthrax LF inh2: inhibitors of Bacillus anthracis lethal factor protease; multiplex microsphere protease cleavage assay, LF; inhibition, % at 10 µM; AID 588501; 360,000 tested, 0.12% active; also: plate controls were buffer without enzyme for full effect and enzyme alone for no effect
Target sequence (P15917 whole entry, looked up): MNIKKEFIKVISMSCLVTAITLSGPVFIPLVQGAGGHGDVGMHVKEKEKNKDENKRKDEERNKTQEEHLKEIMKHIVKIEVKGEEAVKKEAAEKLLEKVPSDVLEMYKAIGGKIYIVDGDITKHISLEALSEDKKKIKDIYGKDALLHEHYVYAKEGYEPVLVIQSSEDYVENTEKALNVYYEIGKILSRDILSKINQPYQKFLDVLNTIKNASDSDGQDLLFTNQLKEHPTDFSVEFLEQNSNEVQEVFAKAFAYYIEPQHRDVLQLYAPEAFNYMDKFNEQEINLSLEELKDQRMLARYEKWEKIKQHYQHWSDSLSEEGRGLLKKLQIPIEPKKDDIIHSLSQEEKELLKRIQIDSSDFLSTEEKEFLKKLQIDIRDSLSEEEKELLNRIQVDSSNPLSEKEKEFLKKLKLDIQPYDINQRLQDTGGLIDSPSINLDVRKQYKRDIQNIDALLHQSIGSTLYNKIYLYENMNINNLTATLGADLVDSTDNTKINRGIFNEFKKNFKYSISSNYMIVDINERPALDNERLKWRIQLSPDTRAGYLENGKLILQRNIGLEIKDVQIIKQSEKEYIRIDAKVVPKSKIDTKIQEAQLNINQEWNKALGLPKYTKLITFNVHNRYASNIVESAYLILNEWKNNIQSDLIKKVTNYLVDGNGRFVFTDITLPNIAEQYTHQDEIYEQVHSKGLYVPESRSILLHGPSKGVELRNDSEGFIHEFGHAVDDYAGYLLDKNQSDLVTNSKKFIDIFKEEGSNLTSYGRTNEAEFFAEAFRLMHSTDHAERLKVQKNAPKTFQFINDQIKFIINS
BoNT F protease: blocks Botulinum neurotoxin F light chain protease; Multiplex microsphere protease cleavage assay, flow cytometry; inhibition, % at 10 µM; 360,000 tested, 0.22% active; in the data active = inhibition above about 35%, passing the limit was not always enough; inconclusive = no clear call, values can overlap the other calls; also: plate controls were buffer without enzyme for full effect and enzyme alone for no effect
Autofluor counter: counter-screen for toxin protease inhibitors: compound fluorescence | AID 624483 | 360,000 tested, 3.1% active | fluorescence intensity (concentration not given with the values) | compound autofluorescence counterscreen, microsphere flow cytometry; stronger effect = higher value; in the data active = fluorescence intensity above about 16000; inconclusive = no clear call, values can overlap the other calls
* marks the source's active call; other numbers are inactive results. Compounds with a hit are over-represented: about 3.5% of the library has one in this group of screens. Rule as the data show it, unless noted: active = inhibition above about 30%; inconclusive = no clear call, values can overlap the other calls; inactive = below that.

How did CC(=O)NC(c1cccc(F)c1)c1nc(-c2cnc3ccccc3c2)cs1 (configuration not stated) do in these assays?
BoNT A protease: 0.3; Anthrax LF inh2: -3.0; BoNT F protease: -2.3; Autofluor counter: 3906

What do the screens show for `COc1ccc(-n2nnnc2SCC(=O)Nc2ccc(OC)cc2OC)cc1`?
BoNT A protease: -3.7; Anthrax LF inh2: -13.8; BoNT F protease: inconclusive; Autofluor counter: 3763

How did COc1ccc(OC)c(NC(=O)Nc2ccc(Cl)cc2)c1 do in these assays?
BoNT A protease: -1.2; Anthrax LF inh2: -0.4; BoNT F protease: -2.1; Autofluor counter: 6037

How did O=C(COc1ccc2ccc(=O)oc2c1)Nc1ccc(CCO)cc1 do in these assays?
BoNT A protease: -3.0; Anthrax LF inh2: -2.1; BoNT F protease: -7.7; Autofluor counter: 5987

What do the screens show for `COC1=NS(=O)(=O)c2ccccc21`?
BoNT A protease: 0.3; Anthrax LF inh2: 0.3; BoNT F protease: -0.1; Autofluor counter: 2274

How did O=[N+]([O-])c1cccc(/C=N/n2c(COc3ccccc3)n[nH]c2=S)c1 do in these assays?
BoNT A protease: 0.3; Anthrax LF inh2: -8.2; BoNT F protease: 2.9; Autofluor counter: 16172*

What do the screens show for `CC1(C)CC(Cc2cccc(C(F)(F)F)c2)N(C(=O)OC(C)(C)C)C1` (configuration not stated)?
BoNT A protease: 0.1; Anthrax LF inh2: 0.4; BoNT F protease: -1.5; Autofluor counter: 3480

What do the screens show for `COc1ccc(C(=O)c2nc3c(n2O)CCCCC3)cc1`?
BoNT A protease: 0.3; Anthrax LF inh2: 1.9; BoNT F protease: 10.6; Autofluor counter: 2344

What do the screens show for `CCCCn1c(=N)n(CC(O)COc2cccc(C)c2)c2ccccc21` (configuration not stated)?
BoNT A protease: -2.6; Anthrax LF inh2: -3.5; BoNT F protease: -5.6; Autofluor counter: 23566*

How did CC1(C(=O)NS(=O)(=O)C2CC2)CCCN(C(=O)c2cccc(OC(F)(F)F)c2)C1 (configuration not stated) do in these assays?
BoNT A protease: 0.3; Anthrax LF inh2: 4.4; BoNT F protease: 2.3; Autofluor counter: 3645

Results for CCCC(=O)Nc1nc2ccc(OC)cc2s1 ?
BoNT A protease: -1.3; Anthrax LF inh2: -3.9; BoNT F protease: -6.7; Autofluor counter: 6001

Results for O=C(Cn1cccn1)N1CCCC(N2CCN(c3ccccc3F)CC2)C1 (configuration not stated) ?
BoNT A protease: -0.3; Anthrax LF inh2: 0.5; BoNT F protease: -2.7; Autofluor counter: 5702

Results for CCn1c(CSc2nc3ccccc3[nH]2)n[nH]c1=S ?
BoNT A protease: 1.6; Anthrax LF inh2: -0.6; BoNT F protease: 2.1; Autofluor counter: 23009*

Results for CCn1c(SCc2nc3ccccc3[nH]2)nnc1-c1ccc(OC)cc1 ?
BoNT A protease: -3.1; Anthrax LF inh2: 0.5; BoNT F protease: -3.4; Autofluor counter: 23993*

How did Cc1cccc(C)c1NC(=O)CSC(=S)N1CCCC1 do in these assays?
BoNT A protease: 0.2; Anthrax LF inh2: -0.5; BoNT F protease: 2.0; Autofluor counter: 3928

Results for CCOC(=O)C1=C(C)NC2=C(C1c1ccc([N+](=O)[O-])cc1)S(=O)(=O)c1ccccc12 (configuration not stated) ?
BoNT A protease: inconclusive; Anthrax LF inh2: -1.5; BoNT F protease: 6.1; Autofluor counter: 17917*

How did Cc1nonc1NC(=O)CSc1nc2cc(Cl)ccc2c2c1CCCC2 do in these assays?
BoNT A protease: 0.1; Anthrax LF inh2: -2.0; BoNT F protease: -5.5; Autofluor counter: 10977

Results for COC(=O)c1c(NC(=O)CC2SCC(C(=O)OC)NC2=O)sc2c1CCCC2 (configuration not stated) ?
BoNT A protease: -3.0; Anthrax LF inh2: -0.9; BoNT F protease: -4.6; Autofluor counter: 24791*

What do the screens show for `Cc1cc(C)cc(OCC(=O)N2CCCCCC2)c1`?
BoNT A protease: inconclusive; Anthrax LF inh2: -6.5; BoNT F protease: 4.9; Autofluor counter: 22007*

What do the screens show for `CC(=O)Nc1ccc(SCC(=O)N(CCC#N)c2ccc(C)cc2)cc1`?
BoNT A protease: -2.0; Anthrax LF inh2: -2.1; BoNT F protease: -5.6; Autofluor counter: 16531*

Results for CN(C)c1ccc(/C=N/NC(=O)c2nnn(-c3nonc3N)c2COc2ccc(F)cc2)cc1 ?
BoNT A protease: 3.0; Anthrax LF inh2: 31.6*; BoNT F protease: 27.0; Autofluor counter: 3819

How did COc1ccc(OCC(=O)OCCN2C(=O)c3ccccc3C2=O)cc1 do in these assays?
BoNT A protease: 4.4; Anthrax LF inh2: -0.6; BoNT F protease: 6.8; Autofluor counter: 20429*

What do the screens show for `COc1cc(CO)cc(Br)c1OCC(=O)N1CCCCC1`?
BoNT A protease: 3.0; Anthrax LF inh2: -3.8; BoNT F protease: 4.1; Autofluor counter: 21247*

How did O=S1(=O)N=C(Oc2ccccc2)c2ccccc21 do in these assays?
BoNT A protease: 0.8; Anthrax LF inh2: -0.5; BoNT F protease: -0.5; Autofluor counter: 23213*

What do the screens show for `O=C(Nc1ccsc1C(=O)NC1CCCCC1)c1ccccc1`?
BoNT A protease: inconclusive; Anthrax LF inh2: -0.8; BoNT F protease: -2.4; Autofluor counter: 20407*

How did Cc1[nH]c2ccccc2c1C1=CC(=O)C=CC1=O do in these assays?
BoNT A protease: 1.4; Anthrax LF inh2: -22.9; BoNT F protease: -19.7; Autofluor counter: 3759

How did Cc1ccc(/C=C2\SC(=S)N(CC3CCCO3)C2=O)o1 (configuration not stated) do in these assays?
BoNT A protease: inconclusive; Anthrax LF inh2: 0.5; BoNT F protease: inconclusive; Autofluor counter: 3638

How did Cc1ccnc(NS(=O)(=O)c2ccc(NC(=O)Cc3cccs3)cc2)n1 do in these assays?
BoNT A protease: inconclusive; Anthrax LF inh2: -1.4; BoNT F protease: -1.7; Autofluor counter: 21122*

Results for CC(=O)Oc1ccc(OC(C)=O)c(SCCCCCN2CCOCC2)c1 ?
BoNT A protease: -0.6; Anthrax LF inh2: -1.1; BoNT F protease: 1.1; Autofluor counter: 23369*

Results for O=C(Nc1cccc(NC(=O)C2C3CC4OC(=O)C2C4C3)c1)c1ccccc1 (configuration not stated) ?
BoNT A protease: -0.7; Anthrax LF inh2: -1.1; BoNT F protease: -2.6; Autofluor counter: 3232

What do the screens show for `CC(SCc1ccccc1)C(=O)Nc1ccc2c(c1)OCO2` (configuration not stated)?
BoNT A protease: -1.0; Anthrax LF inh2: -4.4; BoNT F protease: -8.0; Autofluor counter: 16775*

How did Cc1ccc(=O)n(C(C(=O)NCc2ccco2)C(=O)c2ccc(F)cc2)c1 (configuration not stated) do in these assays?
BoNT A protease: 0.3; Anthrax LF inh2: -1.3; BoNT F protease: 0.2; Autofluor counter: 22339*

How did COc1cccc(-c2cc(CNC(=O)[C@H]3O[C@@H](n4ccc(=O)[nH]c4=O)[C@H](O)[C@@H]3O)no2)c1 do in these assays?
BoNT A protease: -0.1; Anthrax LF inh2: 2.3; BoNT F protease: -7.2; Autofluor counter: 5340

What do the screens show for `CCN1CCC2(CCNC2)C1` (configuration not stated)?
BoNT A protease: -0.8; Anthrax LF inh2: -2.6; BoNT F protease: 1.1; Autofluor counter: 16425*

How did Cc1ccc(C(C(=O)NC2CCCC2)N(C(=O)c2csnn2)C2CCCC2)o1 (configuration not stated) do in these assays?
BoNT A protease: inconclusive; Anthrax LF inh2: 2.3; BoNT F protease: 3.7; Autofluor counter: 21439*

How did C[C@H]1CN([C@@H](C)CO)S(=O)(=O)c2ccc(Br)cc2O[C@H]1CN(C)C(=O)Cc1ccncc1 do in these assays?
BoNT A protease: -1.2; Anthrax LF inh2: 0.9; BoNT F protease: -1.7; Autofluor counter: 4562

What do the screens show for `C[C@@H]1CN([C@@H](C)CO)C(=O)CCCn2nncc2CO[C@@H]1CN(C)S(=O)(=O)c1ccc(Oc2ccccc2)cc1`?
BoNT A protease: -0.1; Anthrax LF inh2: -10.1; BoNT F protease: -0.5; Autofluor counter: 3291

What do the screens show for `CC1CCC2(CC1)NC(=O)N(CC(=O)Nc1ccc(N3CCCCC3)cc1)C2=O` (configuration not stated)?
BoNT A protease: 0.0; Anthrax LF inh2: -2.9; BoNT F protease: 2.6; Autofluor counter: 3967
